# Reference: the supplement of paper PMC12819154, “High-throughput peptide-centric local stability assay extends protein–ligand identification to membrane proteins, tissues and bacteria” (Nature Structural & Molecular Biology, 2025)
# Compound: Nc1ncnc2c1ncn2[C@@H]1O[C@H](COP(=O)(O)OP(=O)(O)OP(=O)(O)O)[C@@H](O)[C@H]1O [adenosine 5'-triphosphate]
# Assay: log2 fold change of tryptic peptide abundance, ligand vs vehicle (limited proteolysis) (log2 ratio); higher = more trypsin-susceptible (destabilized)
# Conditions: ligand concentration: 5 mM; sample: E. coli desalted lysate; replicate design: treated before aliquoting
# Protocol: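 HT-PELSA: desalted E. coli K-12 BW25113 lysate (with 12 mM MgCl2) incubated with 5 mM ATP (pH 7) or water for 30 min at 25 C, then a 4 min trypsin pulse at 22 C. Peptides were quantified by DIA-MS (4 replicates). Value is the peptide log2 fold change (treated/control); negative = stabilized. Scale: negative = ligand-stabilized region.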
# 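Further: lysate desalted by size exclusion to strip endogenous ATP, peptide intensities built from DIA-NN precursor signals, and peptides missing any value discarded before comparison.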
row,Target,log2 fold change
1,"UniProt P11553 (peptide sequence: AQIHYQYR, peptide start residue: 451)",0.93
2,"UniProt P0AAT4 (peptide sequence: AHLLKPYLTSR, peptide start residue: 288)",0.38
3,"UniProt P04949 (peptide sequence: NQSALSSSIER, peptide start residue: 21)",0.651
4,"UniProt P0AFU4 (peptide sequence: LMTASWPGNVR, peptide start residue: 344)",-1.31
5,"UniProt P32144 (peptide sequence: NILLVADHTK, peptide start residue: 206)",-0.398
6,"UniProt P39830 (peptide sequence: GANQVVMGER, peptide start residue: 528)",1.21
7,"UniProt P78061 (peptide sequence: FCHVYHACK, peptide start residue: 441)",-1.83
8,"UniProt P00579 (peptide sequence: EPTPEELAER, peptide start residue: 477)",0.829
9,"UniProt P37902 (peptide sequence: ALFKEPNDKALN, peptide start residue: 291)",1.12
10,"UniProt P75974 (peptide sequence: LIEDGTQR, peptide start residue: 178)",0.336
11,"UniProt P39199 (peptide sequence: AWFCGHEFYVDER, peptide start residue: 97)",1.88
12,"UniProt P15034 (peptide sequence: QNLTAPATMIDWRPVVHEMR, peptide start residue: 155)",-0.448
